Active and inactive are the calls of the source. Unless noted, no rule for the calls is given here.
Legend:
[1] = anti-His antibody binders, primary screen, artefact control for SMM control protein annotation, biochemical, small-molecule microarray, 635 nm fluorescence (AID 1128); conditions: anti-His Alexa647 antibody binding, higher = more signal;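 also: score merges feature fluorescence with signal-to-noise for each printed compound spot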
[2] = test system: Human papillomavirus type 1a E7 protein (residues 1-88); test: HPV1a E7 small-molecule binders, primary screen, biochemical, small-molecule microarray, residues 1-88, 635 nm (AID 1129); conditions: small-molecule microarray binding, fluorescence 635 nm; higher = more signal
[3] = molecular target: Focal adhesion kinase 1 (Homo sapiens) (UniProt Q05397); test: small-molecule microarray binders of FAK, primary screen, biochemical, 635/667 nm fluorescence, BSA, DTT (AID 1130); conditions: PTK2 binding, 635 nm fluorescence, higher = more signal;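 also: composite of spot emission at 667 nm and signal to noise over triplicate slides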
Chain of Focal adhesion kinase 1 (Homo sapiens) (Q05397 whole entry, looked up): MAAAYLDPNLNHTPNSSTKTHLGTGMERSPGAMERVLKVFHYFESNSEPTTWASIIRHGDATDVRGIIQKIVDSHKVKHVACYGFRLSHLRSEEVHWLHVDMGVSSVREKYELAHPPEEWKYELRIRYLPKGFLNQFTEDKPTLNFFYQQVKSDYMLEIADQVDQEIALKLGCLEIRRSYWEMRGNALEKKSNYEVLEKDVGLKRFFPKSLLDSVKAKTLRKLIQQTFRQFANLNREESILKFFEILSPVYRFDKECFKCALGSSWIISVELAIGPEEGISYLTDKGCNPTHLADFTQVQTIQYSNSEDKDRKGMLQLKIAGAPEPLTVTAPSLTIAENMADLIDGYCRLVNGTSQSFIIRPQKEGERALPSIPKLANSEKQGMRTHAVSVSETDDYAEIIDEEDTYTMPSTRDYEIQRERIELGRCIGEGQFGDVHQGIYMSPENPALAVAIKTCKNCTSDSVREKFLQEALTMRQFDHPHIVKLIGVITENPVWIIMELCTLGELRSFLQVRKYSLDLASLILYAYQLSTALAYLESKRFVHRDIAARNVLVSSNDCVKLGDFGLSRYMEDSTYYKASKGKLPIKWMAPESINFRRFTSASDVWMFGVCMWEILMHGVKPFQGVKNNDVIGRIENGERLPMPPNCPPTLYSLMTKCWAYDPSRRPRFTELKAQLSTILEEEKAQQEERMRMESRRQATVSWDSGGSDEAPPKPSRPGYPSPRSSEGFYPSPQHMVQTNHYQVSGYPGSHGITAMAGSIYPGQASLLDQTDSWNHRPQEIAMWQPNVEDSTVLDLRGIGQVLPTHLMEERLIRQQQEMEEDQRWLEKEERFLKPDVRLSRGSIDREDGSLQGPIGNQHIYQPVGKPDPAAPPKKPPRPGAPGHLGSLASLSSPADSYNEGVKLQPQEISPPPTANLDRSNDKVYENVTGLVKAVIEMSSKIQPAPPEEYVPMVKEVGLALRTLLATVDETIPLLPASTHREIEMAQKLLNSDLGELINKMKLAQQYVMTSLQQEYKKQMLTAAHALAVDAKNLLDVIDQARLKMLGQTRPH

[4] = test system: Fibrinogen (Alexa647-labelled); test: fibrinogen binders on compound microarrays, profiling panel, artefact control for SMM control-protein annotation, biochemical, small-molecule microarray, 635/667 nm fluorescence (AID 1131); conditions: fibrinogen-A647 binding fluorescence, higher = more signal;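 also: z-score merges 667 nm fluorescence with per-spot signal-to-noise over triplicate slides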
[5] = molecular target: Follistatin (Homo sapiens) (UniProt P19883); test: follistatin binders on small-molecule microarrays, primary screen, biochemical, small-molecule microarray, 635/667 nm fluorescence (AID 1132); conditions: FST binding, 635 nm fluorescence, higher = more signal
Chain of Follistatin (Homo sapiens) (P19883 whole entry, looked up): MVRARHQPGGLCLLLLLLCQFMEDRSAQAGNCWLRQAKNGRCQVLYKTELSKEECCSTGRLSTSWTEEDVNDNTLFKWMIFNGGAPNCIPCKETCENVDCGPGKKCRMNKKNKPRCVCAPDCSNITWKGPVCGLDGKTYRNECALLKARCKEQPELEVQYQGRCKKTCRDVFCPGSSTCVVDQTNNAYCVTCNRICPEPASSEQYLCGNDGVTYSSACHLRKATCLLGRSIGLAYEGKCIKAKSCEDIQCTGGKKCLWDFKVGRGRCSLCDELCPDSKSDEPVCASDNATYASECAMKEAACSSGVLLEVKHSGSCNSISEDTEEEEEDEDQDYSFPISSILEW

[6] = molecular target: Fibroblast growth factor 2 (Homo sapiens) (UniProt P09038); test: FGF2 binders on small-molecule microarrays, primary screen, biochemical, small-molecule microarray, 635/667 nm fluorescence (AID 1133); conditions: small-molecule microarray binding, FGF2, fluorescence 635/667; higher = more signal
Chain of Fibroblast growth factor 2 (Homo sapiens) (P09038 whole entry, looked up): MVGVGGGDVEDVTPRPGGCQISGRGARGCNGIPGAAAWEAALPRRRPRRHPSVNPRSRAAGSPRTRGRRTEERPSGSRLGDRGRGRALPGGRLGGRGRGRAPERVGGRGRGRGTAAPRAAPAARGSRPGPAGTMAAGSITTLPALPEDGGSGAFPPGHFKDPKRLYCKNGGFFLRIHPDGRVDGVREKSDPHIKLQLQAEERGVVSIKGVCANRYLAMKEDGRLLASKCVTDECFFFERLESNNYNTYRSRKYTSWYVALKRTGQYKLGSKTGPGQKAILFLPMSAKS

[7] = mitochondrial membrane potential change in A549 cells, profiling panel, cell-based, JC-1 fluorescence, basal, 24 h, 100 nL (AID 1138); conditions: higher = more signal;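 also: A549 lung adenocarcinoma cells under basal conditions with no added stimulus; test concentration not given here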
Lefty1 = Lefty1 binders on small-molecule microarrays, primary screen, biochemical, small-molecule microarray, 635/667 nm fluorescence (AID 1139); conditions: small-molecule microarray binding, fluorescence 635/667; higher = more signal
[8] = test system: wheat germ agglutinin (Triticum aestivum), Alexa647-labelled; test: wheat germ agglutinin binders on compound microarrays, profiling panel, artefact control for SMM control-protein annotation, biochemical, small-molecule microarray, 635/667 nm fluorescence (AID 1140); conditions: WGA-A647 binding, 635 nm fluorescence, higher = more signal;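 also: score merges 667 nm feature emission with signal to noise over triplicate slides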
[9] = molecular target: Luciferin 4-monooxygenase (Photinus pyralis) (UniProt P08659); test: firefly luciferase enzyme inhibitors, primary screen, biochemical, luminescence, purified enzyme, 2006 set (AID 1141); conditions: SteadyGlo luminescence, 30 min, higher = more signal, called active from +8 up or from −8 down;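 also: cell-free assay with purified firefly luciferase at 100 ng per well in PBS; test concentration not given here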
Chain of Luciferin 4-monooxygenase (Photinus pyralis) (P08659 whole entry, looked up): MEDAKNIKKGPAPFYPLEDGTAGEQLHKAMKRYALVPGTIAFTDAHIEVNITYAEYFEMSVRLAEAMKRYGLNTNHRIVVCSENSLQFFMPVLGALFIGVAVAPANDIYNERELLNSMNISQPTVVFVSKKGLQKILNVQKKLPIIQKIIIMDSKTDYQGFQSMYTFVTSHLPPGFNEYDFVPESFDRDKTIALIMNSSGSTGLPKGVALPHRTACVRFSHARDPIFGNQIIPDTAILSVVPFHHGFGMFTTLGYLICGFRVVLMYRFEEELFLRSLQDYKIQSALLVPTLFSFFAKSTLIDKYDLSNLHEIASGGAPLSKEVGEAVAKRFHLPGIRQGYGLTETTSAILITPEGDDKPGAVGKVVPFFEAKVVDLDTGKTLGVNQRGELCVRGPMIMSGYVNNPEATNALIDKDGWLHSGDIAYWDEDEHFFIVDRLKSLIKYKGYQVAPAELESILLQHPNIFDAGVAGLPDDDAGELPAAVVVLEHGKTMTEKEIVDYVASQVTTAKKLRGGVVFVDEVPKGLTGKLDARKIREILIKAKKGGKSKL

[10] = test system: Wnt5a (protein binding on small-molecule microarray); test: Wnt5a binders on small-molecule microarray, primary screen, biophysical, 635/667 nm fluorescence (AID 1142); conditions: 635 nm fluorescence, higher = more signal;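 also: fluorescence read at 667 nm with signal to noise per printed feature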
[11] = cell viability in Huh7 cells, primary screen, cytotoxicity control for HCV replication inhibitor project, CellTiter-Glo luminescence, basal, 48 h (AID 1143); conditions: Huh7 HCV replicon, higher = more signal, called active from +8 up or from −8 down;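 also: Huh7 hepatoma cells carrying a hepatitis C replication reporter with no stimulus; test concentration not given here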
[12] = P. aeruginosa biofilm formation inhibitors, primary screen, PAO1 strain, BacTiter-Glo luminescence, LB-PBS (AID 1144); conditions: 12 h, higher = more signal
[13] = CREB reporter modulators without forskolin, primary screen, cell-based, PC12, CRE-LacZ reporter, unstimulated (AID 1145); conditions: no forskolin, luminescence, 4.5 h, higher = more signal, called active from +8 up or from −8 down
[14] = CREB reporter modulators under forskolin, primary screen, cell-based, PC12, CRE-LacZ reporter, forskolin-stimulated (AID 1146); conditions: luminescence, 4.5 h, higher = more signal, called active from +8 up or from −8 down;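 also: PC12 cells with 6xCRE LacZ reporter stimulated by forskolin 10 µM; beta-galactosidase reporter signal reflecting CREB driven transcription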
[15] = molecular target: Streptavidin (Streptomyces avidinii) (UniProt P22629); test: streptavidin binders on small-molecule microarray, primary screen, artefact control for SMM compound annotation, biophysical, 635/667 nm fluorescence (AID 1147); conditions: streptavidin binding, higher = more signal;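 also: signal reflects streptavidin binding to arrayed compounds as a control protein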
Chain of Streptavidin (Streptomyces avidinii) (P22629 whole entry, looked up): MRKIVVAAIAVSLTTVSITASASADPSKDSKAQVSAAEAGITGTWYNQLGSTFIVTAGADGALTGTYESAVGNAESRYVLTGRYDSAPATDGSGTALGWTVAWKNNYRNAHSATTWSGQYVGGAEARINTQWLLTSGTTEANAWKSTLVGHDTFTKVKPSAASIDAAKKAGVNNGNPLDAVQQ

[16] = small-molecule binders of probe aInhba, primary screen, biochemical, small-molecule microarray, 635/667 nm fluorescence (AID 1148); conditions: higher = more signal;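 also: score merges 667nm spot fluorescence with signal-to-noise for antibody binding to printed compounds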
Torsin-1A (Homo sapiens) [17] = molecular target: Torsin-1A (Homo sapiens) (UniProt O14656); test: torsin A binders from cell lysate, primary screen, small-molecule microarray, wild-type, 635/667 nm (AID 1149); conditions: COS7 hTOR1A-WT lysate, 635 nm fluorescence, higher = more signal
Chain of Torsin-1A (Homo sapiens) (O14656 whole entry, looked up): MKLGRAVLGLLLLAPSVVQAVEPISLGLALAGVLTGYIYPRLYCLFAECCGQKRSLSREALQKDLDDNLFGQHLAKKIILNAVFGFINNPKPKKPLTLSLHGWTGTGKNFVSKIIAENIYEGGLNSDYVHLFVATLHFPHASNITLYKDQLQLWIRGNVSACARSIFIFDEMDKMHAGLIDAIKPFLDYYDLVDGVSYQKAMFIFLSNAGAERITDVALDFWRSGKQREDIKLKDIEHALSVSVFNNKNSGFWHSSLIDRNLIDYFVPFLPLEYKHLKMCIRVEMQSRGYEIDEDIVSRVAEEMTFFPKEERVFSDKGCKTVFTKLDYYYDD

Torsin-1A (Homo sapiens) [18] = molecular target: Torsin-1A (Homo sapiens) (UniProt O14656); test: small-molecule binders of mutant TOR1A in lysate, primary screen, cell lysate, small-molecule microarray, COS7 lysate, 635/667 nm fluorescence (AID 1150); conditions: COS7 hTOR1A mutant lysate, 635 nm fluorescence, higher = more signal;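 also: score pools 667 nm emission and signal to noise measuring lysate protein binding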
[19] = test system: Sonic hedgehog protein (Shh); test: small-molecule binders of Shh protein, primary screen, biochemical, small-molecule microarray, 635/667 nm fluorescence (AID 1151); conditions: small-molecule microarray binding, 635 nm fluorescence; higher = more signal;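 also: Shh protein binding to compounds spotted on small-molecule microarray slides; score combines spot fluorescence intensity with signal-to-noise across triplicate slides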

SMILES	composite z-score [1]	composite z-score [2]	composite z-score [3]	composite z-score [4]	composite z-score [5]	composite z-score [6]	z-score [7]	composite z-score (Lefty1)	composite z-score [8]	z-score [9]	composite z-score [10]	z-score [11]	z-score [12]	z-score [13]	z-score [14]	composite z-score [15]	composite z-score [16]	composite z-score (Torsin-1A (Homo sapiens) [17])	composite z-score (Torsin-1A (Homo sapiens) [18])	composite z-score [19]
CO[C@H]1O[C@H](CO)[C@@H](OC(=O)Nc2cccc(F)c2)[C@H](OC(=O)Nc2ccc3c(c2)OCO3)[C@H]1OC(=O)Nc1ccc2c(c1)OCO2	1.62	1.26	0.807	0.884	1.32	0.819	-0.358	0.9	1.15	-5.24 (inactive)	0.146	-2.58 (inactive)	-0.905 (inactive)	0.195 (inactive)	-0.724 (inactive)	-0.0782	0.0155	0.967	1.2	1.52
COCCOC(=O)N1C(=O)[C@@]2(c3ccccc31)[C@H](c1ccccc1OCCO)N1[C@H](c3ccccc3)[C@H](c3ccccc3)OC(=O)[C@H]1[C@@H]2C(=O)N1CCc2cc(OC)c(OC)cc2C1	1.14	0.659	0.413	0.457	1.27	1.36	-1.03	0.756	0.435	-0.209 (inactive)	0.212	-3.53 (inactive)	-1.04 (inactive)	0.0736 (inactive)	2.88 (inactive)	0.02	0.255	0.517	0.546	1.24
COC(=O)C(CC#Cc1ccc2c(c1)[C@]1(C(=O)N2)[C@H](c2ccc(OCCO)cc2)N2[C@H](c3ccccc3)[C@H](c3ccccc3)OC(=O)[C@H]2[C@@H]1C(=O)O)C(=O)OC	3.08	1.19	1.38	0.915	0.915	0.228	0.161	0.861	1.1	-3.07 (inactive)	0.138	-0.565 (inactive)	-1.11 (inactive)	-0.554 (inactive)	0.295 (inactive)	0.344	0.717	0.477	0.538	0.759
NC(=O)NCC#Cc1ccc2c(c1)[C@]1(C(=O)N2)[C@H](c2ccc(O)cc2)N2[C@H](c3ccccc3)[C@H](c3ccccc3)OC(=O)[C@H]2[C@@H]1C(=O)NC[C@H](O)c1ccccc1	-0.652	-0.843	-0.126	-1.74	-2.12	-1.11	0.717	-3.02	-1.82	-0.498 (inactive)	-0.579	-0.383 (inactive)	0.502 (inactive)	0.48 (inactive)	-0.334 (inactive)	-1.85	-0.239	-1.19	-1	-1.22
Cc1ccc(S[C@]2(C(=O)O)CC(=O)N(C3CCCCC3)[C@@H]2c2ccc(CO)cc2)cc1	2.04	1.16	0.552	0.991	0.271	0.257	0.991	-0.776	0.899	0.186 (inactive)	0.219	-0.0359 (inactive)	-0.78 (inactive)	-0.116 (inactive)	-0.337 (inactive)	1.28	0.112	-0.284	-0.249	-0.265
CCCC[C@H]1OB(O)C[C@H]2C1=C(COc1ccccc1)Cn1c(=O)n(-c3ccccc3)c(=O)n12	0.458	0.711	-0.0229	0.333	1.1	0.302	-0.0843	0.976	0.09	-0.25 (inactive)	0.0561	-0.363 (inactive)	-0.127 (inactive)	-0.141 (inactive)	0.402 (inactive)	0.0395	-0.104	0.418	0.5	1.64
COCCOC(=O)N1C(=O)[C@@]2(c3cc(C#CCNC(N)=O)ccc31)[C@H](C(=O)N1CCCCCCC1)[C@H]1C(=O)O[C@H](c3ccccc3)[C@H](c3ccccc3)N1[C@@H]2c1ccc(OCCO)cc1	-0.456	0.492	0.423	0.577	1.15	0.126	-1.6	0.577	0.534	-1.19 (inactive)	0.0855	-0.897 (inactive)	-1.52 (inactive)	0.22 (inactive)	-0.311 (inactive)	0.32	0.232	0.0121	0.145	0.438
COc1cc2c(cc1OC)CN(C(=O)[C@@H]1[C@H]3C(=O)O[C@H](c4ccccc4)[C@H](c4ccccc4)N3[C@H](c3ccc(OCCO)cc3)[C@@]13C(=O)Nc1ccc(C#CCCO)cc13)CC2	1.23	1.23	0.237	0.956	1.36	0.999	-1.37	1.08	1.27	-0.418 (inactive)	0.452	-4.91 (inactive)	-1.07 (inactive)	-0.465 (inactive)	0.0283 (inactive)	1.64	-0.0812	0.431	0.755	1.25
COc1ccc(CCNC(=O)[C@@H]2c3ccccc3C(=O)N(Cc3ccccc3C(F)(F)F)[C@H]2c2ccc(CO)cc2)cc1	0.263	0.656	0.495	-0.731	0.566	-0.388	1.07	-0.526	0.665	0.912 (inactive)	-0.189	-2.64 (inactive)	-0.984 (inactive)	-0.295 (inactive)	-0.132 (inactive)	-0.752	-0.168	-1.27	0.714	-0.25
CCCCC(=C=CC[C@H](O)c1cccc(OCCO)c1)C[C@H](O)COCc1ccccc1	-0.178	0.101	0.105	-0.606	0.0306	-0.473	0.396	0.743	0.435	-0.352 (inactive)	-0.122	-1.33 (inactive)	-0.295 (inactive)	3.54 (inactive)	1.04 (inactive)	0.206	-0.101	0.139	0.0056	0.508

From PubChem BioAssay
